Test results reported in PubChem BioAssay AID602248 (The Scripps Research Institute Molecular Screening Center, 2012).
About 1,700 (0.47%) of roughly 360,000 compounds were called active. The full list was thinned out, with actives kept by preference. Unmarked numbers belong to inactive results. No stated cut-off is given here; in the data, active means activation above about 15%; inactive means the rest.

Experiment: counter-screen for M1 agonists: effect in parental CHO-K1 cells (AID 602248);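 further: untransfected CHO-K1 host cells lacking M1 receptor as counterscreen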
Settings: Fluo-8 calcium fluorescence, at 3 µM, hits give high values, scaled to maximal ATP response, vehicle zero

Row | Compound | activation
1 | O=C(CCN1C(=O)c2ccccc2C1=O)NCCCn1ccnc1 | 0.76%
2 | CN(C(=O)CN1C(=O)NC(C)(CCc2ccccc2)C1=O)c1ccccc1 (stereo not drawn) | 1.76%
3 | O=C(CCCN=C1NS(=O)(=O)c2ccccc21)OCC(=O)c1ccc(F)c(F)c1 | 16.5% (active)
4 | CC(C)(c1ccccc1)c1ccc(OCCN)cc1 | 16.5% (active)
5 | CC(=O)Nc1cccc(C(=O)OCC(=O)c2ccc3c(c2)OCO3)c1 | 3.56%
6 | COc1ccc(Nc2ncnc3sc(-c4ccccc4)cc23)c(OC)c1 | 17.4% (active)
7 | Cc1cc(C)c(/C=C2\C(=O)Nc3ccccc32)[nH]1 | 24.4% (active)
8 | O=C(c1ccc(=O)oc1)N1CCC(C(O)(c2ccccc2)c2ccccc2)CC1 | 0.08%
9 | CC(C)CC(=O)NC(=S)Nc1ccc(F)cc1F | 1.3%
10 | Cc1ccc(S(=O)(=O)N2CCCC(C(=O)N3CCN(C)CC3)C2)cc1 (stereo not drawn) | 1.9%
11 | Cc1ccc(C(=O)N/C(=C/c2ccco2)C(=O)NCCc2c[nH]c3ccccc23)cc1C | 1.71%
12 | O=C(COC(=O)c1cncc(Br)c1)Nc1ccc(S(=O)(=O)N2CCOCC2)cc1 | 0.85%
13 | COc1cccc2c1C(=O)c1c(O)c3c(c(O)c1C2=O)CC(O)(C(C)=NNC(=O)c1ccc(Cl)c(Cl)c1)CC3OC1CC(N)C(O)C(C)O1 (stereo not drawn) | 7.82%
14 | COc1ccc(-c2n[nH]c(C)c2-c2ccccc2OC)c(O)c1 | 15.4% (active)
15 | Cc1ccc(-c2nn(-c3ccccc3)cc2C(=O)NCCCN2CCCC2=O)cc1 | 0.65%
16 | O=C(CCN1C(=O)COc2ccccc21)NCCCN1CCN(c2ccc(F)cc2)CC1 | 0.21%
17 | CC(=O)c1ccc(NC(=S)NC(=O)CC(C)C)cc1 | 16.1% (active)
18 | CCOC(=O)N(Cc1ccccc1)C1CC1 | 0.45%
19 | COc1ccc2c(c1)CCC/C2=N\OC(=O)c1ccccc1F | 1.78%
20 | Cc1ccc(Oc2cc(NC(=O)CCCn3nc(C)c([N+](=O)[O-])c3C)cc([N+](=O)[O-])c2)cc1 | 0.22%

Row | Compound | activation
21 | CCOc1ccc(CC(=O)NC2CCN(Cc3ccccc3)CC2)cc1 | 0.21%
22 | COc1ccccc1S(=O)(=O)c1c(C)cc(C)[nH]c1=O | 0.65%
23 | O=C(NCCCN1CCCC1=O)c1cccc(S(=O)(=O)NCc2ccccc2)c1 | 0.5%
24 | CC12CCC(=O)N1C(C(=O)Nc1ccc(F)c(F)c1F)CS2 (stereo not drawn) | 1.59%
25 | CCN1CCC(=NNC(=O)c2ccc(C)c([N+](=O)[O-])c2)CC1 | 0.82%
26 | COc1ccc(Br)cc1CN(C)CC(=O)Nc1cc(Cl)cc(Cl)c1 | 18.5% (active)
27 | CCOc1ccc(C(=O)NC2CCN(S(=O)(=O)CC)CC2)cc1 | 0.96%
28 | Cc1ccc(C(=O)OCC(=O)N2CCCCCC2)cc1S(=O)(=O)N1CCOCC1 | 0.59%
29 | O=C(c1ccc(=O)[nH]c1)N(Cc1ccco1)C1(C(=O)NC2CCCCC2)CCCCC1 | 0.04%
30 | O=C(Cc1ccc(Cl)cc1)NC(=S)Nc1ccccc1O | 29.2% (active)
31 | COc1cc(OC)c(C(=S)N2CCCC2)cc1OC | -0.12%
32 | CCN(CC)CCCC(C)n1c2nc(=O)[nH]c(=O)c-2nc2cc(Cl)ccc21 (stereo not drawn) | 150% (active)
33 | O=S1(=O)CC(N2CCN(Cc3ccccc3F)CC2)CN1Cc1cn(Cc2ccccc2)nn1 (stereo not drawn) | 0.46%
34 | O=C(/C=C/c1ccc(F)cc1)NC(=S)NNC(=O)c1cccnc1 | 1.3%
35 | Cc1nn(CCOc2ccccc2)c(=O)n1-c1ccccc1F | 0.58%
36 | COc1ccc(S(=O)(=O)NNC(=O)Nc2ccc(C)cc2)c(OC)c1 | 0.08%
37 | N#CC1(Nc2ccc(-c3ccc(Cl)cc3)cc2)CCCC1 | 0.41%
38 | Cc1cc2oc(=O)cc(CN3CCN(S(=O)(=O)c4cccs4)CC3)c2cc1C(C)C | 1.53%
39 | Nc1ccc2[nH]c(=S)sc2c1 | 0.51%
40 | CC1C(=O)C(C)C(c2ccc(O)cc2)NC1c1ccc(O)cc1 (stereo not drawn) | 4.02%

Row | Compound | activation
41 | COc1cncc(-c2cnc3sc(NCCc4ccccn4)nn23)c1 | 0.67%
42 | CCOC(=O)CC1=CC(=O)Nc2ccccc2N1 | 0.86%
43 | COc1ccc(OC)c(S(=O)(=O)Nc2ccccc2F)c1 | 0.21%
44 | Cc1ccc(C)c(CN2CCC(CNC(=O)Nc3ccc(C)c(F)c3)CC2)c1 | 2.18%
45 | CC1CCC(NC(=O)CN(C)S(=O)(=O)c2ccc3c(c2)c(=O)n(C)c(=O)n3C)CC1 (stereo not drawn) | 15.6% (active)
46 | COc1cc(C(=O)OCc2cc(=O)n3ccsc3n2)ccc1OC(C)C | 1.63%
47 | C[C@@H](O)c1nc2ccccc2n1N | 6.47%
48 | Nc1nc(CSc2nnnn2-c2ccccc2)nc(Nc2ccccc2)n1 | 1.93%
49 | O=C(O)C(NS(=O)(=O)c1cccc2nsnc12)c1ccccc1 (stereo not drawn) | 0.41%
50 | Cc1cccc(CN2CCC(CNC(=O)Nc3ccc(F)c(Cl)c3)CC2)c1 | 29.2% (active)
51 | CN(C)c1ccc(/C=C2\NC(=S)N(Cc3ccccc3)C2=O)cc1 | 27.4% (active)
52 | c1ccc2c(c1)nnn2-c1ccncc1 | 0.33%
53 | CCOC(=O)C(C)Sc1nnc(CSc2nc3nc(C)cc(C)n3n2)o1 (stereo not drawn) | 1.72%
54 | COc1ccc(OCC(=O)OCC(=O)Nc2ccc(S(=O)(=O)N3CCCCC3)cc2)cc1 | 0.75%
55 | C(=N/N1CCN(c2ccccc2)CC1)/c1cccs1 | 0.31%
56 | COc1ccc(N(CCC#N)S(=O)(=O)c2ccc(Cl)cc2)cc1 | 1.81%
57 | CCNC(=O)N1CCN(S(=O)(=O)c2ccc3c(c2)OCCCO3)CC1 | 1.28%
58 | COc1ccc(CCNS(=O)(=O)c2ccc(Cl)s2)cc1OC | 0.5%
